Source: PubChem BioAssay (EPA / NIEHS)
Activity calls are given as the source filed them. Rule for the calls: active = hit-call score of the fitted dose curve at least 0.9, where 1 is the maximum; inactive = score below 0.9.

Columns and labels:
Conditions in all cases: mRNA level, 48 h; actives raise or lower the signal
[1] = read-out: matrix metalloproteinase-10 (MMP10), MMP10 (gene 4319); assay: LTEA_HepaRG_MMP10: Life Technologies and Expression Analysis (LTEA) Assay for matrix metalloproteinase-10 (MMP10) using HepaRG (AID 2283517)
Procedure, shortened: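 HepaRG, collagen I, ~100,000 cells/well; serum-free induction medium; 48 h exposure, duplicate, 8-pt half-log to 100 uM, 0.5% DMSO. Readout: TaqMan qRT-PCR, normalized to ACTB/GAPDH/POLR2A; bidirectional fit vs DMSO.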

[2] = read-out: MYC, MYC (gene 4609); assay: LTEA_HepaRG_MYC: Life Technologies and Expression Analysis (LTEA) Assay for MYC using HepaRG (AID 2283518)
Procedure, shortened: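 Differentiated human HepaRG cells, plated 48 h then switched to serum-free induction medium, were exposed in duplicate for 48 h to 8-point half-log series up to 100 uM in 0.5% DMSO. MYC mRNA measured by qRT-PCR, normalized to ACTB/GAPDH/POLR2A.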

[3] = read-out: matrix metalloproteinase-3 (MMP3), MMP3 (gene 4314); assay: LTEA_HepaRG_MMP3: Life Technologies and Expression Analysis (LTEA) Assay for matrix metalloproteinase-3 (MMP3) using HepaRG (AID 2283519)
Procedure, shortened: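 Differentiated human HepaRG cells, plated 48 h on collagen I, were exposed in duplicate for 48 h in serum-free induction medium to eight half-log concentrations up to 100 uM in 0.5% DMSO. MMP3 mRNA was quantified by TaqMan qRT-PCR, normalised to ACTB, GAPDH and POLR2A.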

[4] = read-out: Paternally Expressed 10 (PEG10), PEG10 (gene 23089); assay: LTEA_HepaRG_PEG10: Life Technologies and Expression Analysis (LTEA) Assay for Paternally Expressed 10 (PEG10) using HepaRG (AID 2283520)
Procedure, shortened: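 Chemicals tested on HepaRG cells for 48 h, highest concentration 100 uM. PEG10 expression assessed by qRT-PCR relative to DMSO control.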

[5] = read-out: Nuclear factor NF-kappa-B p105 subunit (Homo sapiens) (UniProt P19838); assay: LTEA_HepaRG_NFKB1: Life Technologies and Expression Analysis (LTEA) Assay for Nuclear Factor Kappa B Subunit 1 (NFKB1) using HepaRG (AID 2283521);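 note: TaqMan qRT-PCR transcript normalised to ACTB GAPDH and POLR2A housekeeping genes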
Procedure, shortened: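 Differentiated human HepaRG cells were exposed for 48 h in serum-free induction medium to eight concentrations (top 100 uM, half-log steps, 0.5% DMSO), in duplicate. NFKB1 mRNA was measured by TaqMan qRT-PCR, normalized to ACTB/GAPDH/POLR2A, and fitted bidirectionally against DMSO.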

[6] = read-out: Protein phosphatase 2A (PPP2R4), PTPA (gene 5524); assay: LTEA_HepaRG_PPP2R4: Life Technologies and Expression Analysis (LTEA) Assay for Protein phosphatase 2A (PPP2R4) using HepaRG (AID 2283522)
Procedure, shortened: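 Gene-expression endpoint in HepaRG hepatic cells: 48 h treatment across eight half-log concentrations up to 100 uM in 0.5% DMSO. PPP2R4 mRNA by qRT-PCR, normalized to three endogenous control genes.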

[7] = read-out: Phosphatase and tensin (PTEN), PTEN (gene 5728); assay: LTEA_HepaRG_PTEN: Life Technologies and Expression Analysis (LTEA) Assay for Phosphatase and tensin (PTEN) using HepaRG (AID 2283523)
Procedure, shortened: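 Differentiated human HepaRG cells, plated 48 h then switched to serum-free induction medium, were exposed in duplicate for 48 h to eight half-log concentrations up to 100 uM in 0.5% DMSO. PTEN mRNA measured by TaqMan qRT-PCR, normalized to ACTB/GAPDH/POLR2A, bidirectional fit versus DMSO.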

[8] = read-out: Pyruvate Dehydrogenase Kinase 4 (PDK4), PDK4 (gene 5166); assay: LTEA_HepaRG_PDK4: Life Technologies and Expression Analysis (LTEA) Assay for Pyruvate Dehydrogenase Kinase 4 (PDK4) using HepaRG (AID 2283525)
Procedure, shortened: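 Differentiated human HepaRG cells, pre-cultured 48 h, were exposed in duplicate for 48 h in serum-free induction medium to eight half-log concentrations up to 100 uM in 0.5% DMSO. PDK4 mRNA was quantified by qRT-PCR, normalized to ACTB, GAPDH and POLR2A, bidirectional fitting versus DMSO.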

[9] = read-out: NAD(P)H dehydrogenase [quinone] 1 (NQO1), NQO1 (gene 1728); assay: LTEA_HepaRG_NQO1: Life Technologies and Expression Analysis (LTEA) Assay for NAD(P)H dehydrogenase [quinone] 1 (NQO1) using HepaRG (AID 2283526)
Procedure, shortened: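 Human HepaRG hepatic cells received chemicals for 48 h in serum-free induction medium with 0.5% DMSO, up to 100 uM. Expression was assessed by TaqMan qRT-PCR against housekeeping controls and fitted bidirectionally against DMSO.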

[10] = read-out: Nuclear factor erythroid 2-related factor 2 (Homo sapiens) (UniProt Q16236); assay: LTEA_HepaRG_NFE2L2: Life Technologies and Expression Analysis (LTEA) Assay for Nuclear factor erythroid 2-related factor 2 (NFE2L2) Transcription Factor using HepaRG (AID 2283527);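 note: TaqMan qRT-PCR transcript level normalised to ACTB GAPDH and POLR2A housekeeping genes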
Procedure, shortened: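 Differentiated human HepaRG cells in serum-free induction medium were exposed for 48 h to eight concentrations (top 100 uM, half-log dilutions, 0.5% DMSO), in duplicate. NFE2L2 mRNA was quantified by TaqMan qRT-PCR, normalized to ACTB, GAPDH and POLR2A, with bidirectional fitting versus DMSO.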

[11] = read-out: Signal transducer and activator of transcription 3 (Homo sapiens) (UniProt P40763); assay: LTEA_HepaRG_STAT3: Life Technologies and Expression Analysis (LTEA) Assay for Signal transducer and activator of transcription (STAT3) using HepaRG (AID 2283529)
Procedure, shortened: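 Differentiated human HepaRG cells in serum-free induction medium were exposed in duplicate for 48 h to eight half-log concentrations up to 100 uM in 0.5% DMSO. STAT3 mRNA was quantified by TaqMan qRT-PCR, normalized to ACTB, GAPDH and POLR2A, and fitted bidirectionally against DMSO.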

[12] = read-out: solute carrier (SLCO1B1), SLCO1B1 (gene 10599); assay: LTEA_HepaRG_SLCO1B1: Life Technologies and Expression Analysis (LTEA) Assay for solute carrier (SLCO1B1) using HepaRG (AID 2283530)
Procedure, shortened: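 Differentiated human HepaRG cells, plated 48 h, switched to serum-free induction medium and exposed in duplicate for 48 h to 8 half-log concentrations (top 100 uM) in 0.5% DMSO. SLCO1B1 mRNA by TaqMan qRT-PCR, normalized to ACTB/GAPDH/POLR2A.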

[13] = read-out: sulfotransferase 2A1 (SULT2A1), SULT2A1 (gene 6822); assay: LTEA_HepaRG_SULT2A1: Life Technologies and Expression Analysis (LTEA) Assay for sulfotransferase 2A1 (SULT2A1) using HepaRG (AID 2283531)
Procedure, shortened: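 Differentiated human HepaRG cells in serum-free induction medium were exposed for 48 h to eight half-log concentrations (top 100 uM, 0.5% DMSO). SULT2A1 mRNA was measured by qRT-PCR, normalized to ACTB, GAPDH and POLR2A, and fitted bidirectionally against DMSO.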

[14] = read-out: Transforming Growth Factor (TGFA), TGFA (gene 7039); assay: LTEA_HepaRG_TGFA: Life Technologies and Expression Analysis (LTEA) Assay for Transforming Growth Factor (TGFA) using HepaRG (AID 2283532)
Procedure, shortened: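 Differentiated human HepaRG cells, plated 48 h then switched to serum-free induction medium, were exposed in duplicate for 48 h to 8-point half-log series from 100 uM in 0.5% DMSO. TGFA mRNA measured by qRT-PCR, normalized to ACTB/GAPDH/POLR2A, bidirectional fit versus DMSO.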

[15] = read-out: Transforming Growth Factor (TGFB1), TGFB1 (gene 7040); assay: LTEA_HepaRG_TGFB1: Life Technologies and Expression Analysis (LTEA) Assay for Transforming Growth Factor (TGFB1) Transporter using HepaRG (AID 2283533)
Procedure, shortened: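 Differentiated human HepaRG cells in serum-free induction medium were exposed in duplicate for 48 h to eight concentrations (top 100 uM, half-log steps, 0.5% DMSO). TGFB1 mRNA was quantified by qRT-PCR, normalized to ACTB, GAPDH, POLR2A, and fitted bidirectionally against DMSO.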

[16] = read-out: TIMP1, TIMP1 (gene 7076); assay: LTEA_HepaRG_TIMP1: Life Technologies and Expression Analysis (LTEA) Assay for TIMP1 using HepaRG (AID 2283534);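 note: TaqMan qRT-PCR signal normalized to ACTB GAPDH and POLR2A housekeeping genes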
Procedure, shortened: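 Differentiated human HepaRG cells in serum-free induction medium were exposed 48 h to chemicals (8 half-log concentrations, top 100 uM, 0.5% DMSO). TIMP1 mRNA was quantified by TaqMan qRT-PCR, normalized to ACTB/GAPDH/POLR2A; bidirectional fit versus DMSO.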

[17] = read-out: Tumor necrosis factor receptor 1 (TNFRSF1A), TNFRSF1A (gene 7132); assay: LTEA_HepaRG_TNFRSF1A: Life Technologies and Expression Analysis (LTEA) Assay for Tumor necrosis factor receptor 1 (TNFRSF1A) using HepaRG (AID 2283535)
Procedure, shortened: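 Differentiated human HepaRG cells were exposed in duplicate for 48 h in serum-free induction medium to eight concentrations (top 100 uM, half-log steps, 0.5% DMSO). TNFRSF1A mRNA was quantified by qRT-PCR, normalized to ACTB, GAPDH and POLR2A, then fitted bidirectionally against DMSO.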

[18] = read-out: succinate dehydrogenase complex iron sulfur subunit B (SDHB), SDHB (gene 6390); assay: LTEA_HepaRG_SDHB: Life Technologies and Expression Analysis (LTEA) Assay for succinate dehydrogenase complex iron sulfur subunit B (SDHB) using HepaRG (AID 2283528)
Procedure, shortened: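 HepaRG, 48 h exposure, 8-pt half-log series from 100 uM in 0.5% DMSO, duplicates. Readout: SDHB mRNA by Fluidigm qRT-PCR vs housekeeping genes; bidirectional fit relative to DMSO.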

Measured: outcome

Sequence of Signal transducer and activator of transcription 3 (Homo sapiens) (P40763 whole entry, looked up): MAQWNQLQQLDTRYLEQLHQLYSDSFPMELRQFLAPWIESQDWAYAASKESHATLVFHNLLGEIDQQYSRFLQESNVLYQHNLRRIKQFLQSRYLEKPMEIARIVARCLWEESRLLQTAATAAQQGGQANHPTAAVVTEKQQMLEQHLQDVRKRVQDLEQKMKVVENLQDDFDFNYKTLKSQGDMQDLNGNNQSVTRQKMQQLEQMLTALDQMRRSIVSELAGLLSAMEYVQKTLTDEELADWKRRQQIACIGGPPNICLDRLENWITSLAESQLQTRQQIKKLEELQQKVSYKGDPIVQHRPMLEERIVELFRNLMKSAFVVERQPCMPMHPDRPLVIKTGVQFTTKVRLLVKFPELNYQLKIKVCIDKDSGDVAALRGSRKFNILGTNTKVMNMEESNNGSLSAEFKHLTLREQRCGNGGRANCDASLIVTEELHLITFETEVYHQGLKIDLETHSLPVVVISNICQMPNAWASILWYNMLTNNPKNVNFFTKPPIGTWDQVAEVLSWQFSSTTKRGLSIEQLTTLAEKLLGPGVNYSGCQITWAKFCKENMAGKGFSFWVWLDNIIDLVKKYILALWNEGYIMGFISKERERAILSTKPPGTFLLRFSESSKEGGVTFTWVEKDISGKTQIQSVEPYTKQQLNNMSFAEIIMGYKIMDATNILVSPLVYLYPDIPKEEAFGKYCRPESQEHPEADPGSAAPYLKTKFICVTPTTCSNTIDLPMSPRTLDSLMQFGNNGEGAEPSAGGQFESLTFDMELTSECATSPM
Sequence of Nuclear factor erythroid 2-related factor 2 (Homo sapiens) (Q16236 whole entry, looked up): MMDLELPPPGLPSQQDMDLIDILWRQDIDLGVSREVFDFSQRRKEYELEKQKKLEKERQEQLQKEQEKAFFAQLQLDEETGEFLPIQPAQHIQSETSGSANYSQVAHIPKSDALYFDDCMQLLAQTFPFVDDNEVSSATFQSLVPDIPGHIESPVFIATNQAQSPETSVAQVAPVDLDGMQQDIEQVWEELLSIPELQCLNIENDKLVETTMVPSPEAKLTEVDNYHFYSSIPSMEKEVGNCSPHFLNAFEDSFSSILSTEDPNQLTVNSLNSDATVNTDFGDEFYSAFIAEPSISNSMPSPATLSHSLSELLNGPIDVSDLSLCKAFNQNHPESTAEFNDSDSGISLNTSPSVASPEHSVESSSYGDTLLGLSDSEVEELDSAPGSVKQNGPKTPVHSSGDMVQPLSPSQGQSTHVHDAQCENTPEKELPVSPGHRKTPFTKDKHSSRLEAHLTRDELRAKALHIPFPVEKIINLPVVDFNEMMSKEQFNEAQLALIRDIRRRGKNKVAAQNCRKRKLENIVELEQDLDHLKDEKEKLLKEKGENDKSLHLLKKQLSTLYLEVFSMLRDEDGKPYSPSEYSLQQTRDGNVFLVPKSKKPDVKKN
Sequence of Nuclear factor NF-kappa-B p105 subunit (Homo sapiens) (P19838 whole entry, looked up): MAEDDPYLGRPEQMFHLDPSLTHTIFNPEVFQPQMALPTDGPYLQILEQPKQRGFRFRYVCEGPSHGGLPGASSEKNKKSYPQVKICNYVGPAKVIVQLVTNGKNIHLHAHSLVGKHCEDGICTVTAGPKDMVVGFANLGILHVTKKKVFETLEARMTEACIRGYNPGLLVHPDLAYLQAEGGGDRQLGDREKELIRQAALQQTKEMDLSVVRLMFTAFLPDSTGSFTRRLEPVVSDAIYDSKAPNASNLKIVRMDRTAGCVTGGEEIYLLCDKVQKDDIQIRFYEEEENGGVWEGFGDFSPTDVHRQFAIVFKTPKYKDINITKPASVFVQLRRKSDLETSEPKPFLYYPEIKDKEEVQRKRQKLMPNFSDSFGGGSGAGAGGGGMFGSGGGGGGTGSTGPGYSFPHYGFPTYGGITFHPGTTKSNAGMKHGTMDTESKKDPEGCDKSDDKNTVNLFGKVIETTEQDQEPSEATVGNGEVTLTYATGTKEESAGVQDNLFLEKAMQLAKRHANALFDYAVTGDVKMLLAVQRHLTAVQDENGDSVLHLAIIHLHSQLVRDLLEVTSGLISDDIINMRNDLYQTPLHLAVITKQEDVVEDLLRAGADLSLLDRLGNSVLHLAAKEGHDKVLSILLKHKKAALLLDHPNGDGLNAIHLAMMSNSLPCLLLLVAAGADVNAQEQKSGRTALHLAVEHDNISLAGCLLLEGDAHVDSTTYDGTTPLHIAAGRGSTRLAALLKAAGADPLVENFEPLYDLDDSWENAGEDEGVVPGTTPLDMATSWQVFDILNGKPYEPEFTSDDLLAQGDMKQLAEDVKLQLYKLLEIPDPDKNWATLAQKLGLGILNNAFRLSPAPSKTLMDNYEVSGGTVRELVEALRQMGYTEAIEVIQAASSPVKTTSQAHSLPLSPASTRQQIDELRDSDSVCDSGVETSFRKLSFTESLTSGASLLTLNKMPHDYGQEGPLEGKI

CCCC(=NOCC)C1=C(O)CC(CC(C)SCC)CC1=O (stereo unspecified)
not listed: [18]
inactive: all other assays above

CC1(C)CCC(=Cc2ccc(Cl)cc2)C1(O)Cn1cncn1 (stereo unspecified)
not listed: [5]
inactive: all other assays above

O=P(O)(O)CCCl
not listed: [5]
inactive: all other assays above
